Data: PubChem BioAssay (Tox21)
Records with an inconclusive call do not appear. The source made the active and inactive calls. Calls follow the shape of the dose curve; as a rule, active = well fitted curve in the direction sought with a large enough effect in the repeat runs; inconclusive = weak or mixed curves; inactive = no such curve, though single readings can be large; an effect the other way counts as inactive or inconclusive.

Tests used:
[1] = A CellTox Green Cytotoxicity Assay to monitor cytotoxicity in HepG2 cells - 8 hour (AID 1224890); also: nearly all actives have a fitted effect of over 45% in size
How it was run: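 HepG2, 600 cells/well premixed w/ CellTox Green; 5 h settle, 37 C/5% CO2; pintool cpd add (DMSO); 37 C, 40 h; fluorescence read at 0, 8, 16, 24, 32, 40 h.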

[2] = qHTS assay to identify small molecule antagonists of the estrogen receptor alpha (ER-alpha) signaling pathway using the BG1 cell line in the presence of 0.1 nM 17-beta-estradiol - cell viability counter screen (AID 1259241); also: nearly all actives have a fitted effect of over 40% in size
How it was run: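 CellTiter-Fluor read (30 min, 37C) on ER-alpha/ERE-luc VM7Luc4E2 cells; 22 hr compound treatment; agonist 0.1 nM E2 final; same-well multiplex.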

[3] = qHTS assay to identify small molecule antagonists of the androgen receptor (AR) signaling pathway using the MDA cell line in the presence of 0.5 nM R1881 - cell viability counter screen (AID 1259242); also: nearly all actives have a fitted effect of over 45% in size
How it was run: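 Live-cell protease fluorescence, CellTiter-Fluor, 30 min at 37C. Cells: MDA-kb2, 3,000/well, preincubated 5 hr. Compounds plus 0.5 nM R1881 final, 16 hr, 37C, 0% CO2.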

[4] = target: Androgen receptor (Homo sapiens) (UniProt P10275); assay: qHTS assay to identify small molecule antagonists of the androgen receptor (AR) signaling pathway using the MDA cell line in the presence of 0.5 nM R1881 (AID 1259243); also: nearly all actives have a fitted effect of over 50% in size
How it was run: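 MDA-kb2, MMTV-luc (AR/GR elements); 3,000 cells/well; cpd + 0.5 nM R1881 final; 16 hr 37C, 0% CO2; ONE-Glo 30 min RT; luminescence.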

[5] = target: Estrogen receptor (Homo sapiens) (UniProt P03372); assay: qHTS assay to identify small molecule antagonists of the estrogen receptor alpha (ER-alpha) signaling pathway using the BG1 cell line in the presence of 0.1 nM 17-beta-estradiol (AID 1259244); also: nearly all actives have a fitted effect of over 50% in size
How it was run: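 Luminescence after ONE-Glo (30 min, room temperature) measured ERE-luciferase activity in VM7Luc4E2 cells treated 22 h with compound and 0.1 nM final 17beta-estradiol as stimulator.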

[6] = qHTS assay to identify small molecule HDAC inhibitors (AID 1259364); also: potency is read from the fitted curve at half-maximal effect;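 also: wild-type HCT-116 cells with endogenous class I/II HDAC activity; nearly all actives have a fitted effect of over 45% in size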
How it was run: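 HCT-116 (wild type), 1,500 cells/well, overnight; compound 2 hr 37C 5% CO2; HDAC-Glo I/II reagent 30 min RT; luminescence readout.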

[7] = qHTS assay to identify small molecule HDAC inhibitors - cell viability counter screen (AID 1259365); also: series mostly up to about 92 µM; nearly all actives have a fitted effect of over 50% in size
How it was run: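 To flag cytotoxic hits, 1,500 wild-type HCT-116 cells per well, plated the day before, receive test compounds for 2hr at 37 C before CellTiter-Glo reagent and a luminescence read.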

[8] = qHTS assay to identify small molecule agonists of the sonic hedgehog signaling (Shh) pathway - cell viability counter screen (AID 1259366); also: nearly all actives have a fitted effect of over 50% in size
How it was run: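 Fluorescence from CellTiter-Fluor reports live cells in this counter screen. NIH/3T3-derived Gli1-Luc reporter cells receive test compounds for 24hr at 37C; reagent goes in at 23hr.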

[9] = qHTS assay to identify small molecule antagonists of the sonic hedgehog signaling (Shh) pathway - cell viability counter screen (AID 1259367); also: nearly all actives have a fitted effect of over 55% in size
How it was run: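 Conditioned medium drove Shh signaling in 3T3 Gli1-Luc cells exposed to compounds at 37C and 5% CO2. Viability was determined from CellTiter-Fluor fluorescence, with reagent incubated 1 hr after 23 hr of treatment.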

Measured: Potency

Chain of Estrogen receptor (Homo sapiens) (P03372 whole entry, looked up): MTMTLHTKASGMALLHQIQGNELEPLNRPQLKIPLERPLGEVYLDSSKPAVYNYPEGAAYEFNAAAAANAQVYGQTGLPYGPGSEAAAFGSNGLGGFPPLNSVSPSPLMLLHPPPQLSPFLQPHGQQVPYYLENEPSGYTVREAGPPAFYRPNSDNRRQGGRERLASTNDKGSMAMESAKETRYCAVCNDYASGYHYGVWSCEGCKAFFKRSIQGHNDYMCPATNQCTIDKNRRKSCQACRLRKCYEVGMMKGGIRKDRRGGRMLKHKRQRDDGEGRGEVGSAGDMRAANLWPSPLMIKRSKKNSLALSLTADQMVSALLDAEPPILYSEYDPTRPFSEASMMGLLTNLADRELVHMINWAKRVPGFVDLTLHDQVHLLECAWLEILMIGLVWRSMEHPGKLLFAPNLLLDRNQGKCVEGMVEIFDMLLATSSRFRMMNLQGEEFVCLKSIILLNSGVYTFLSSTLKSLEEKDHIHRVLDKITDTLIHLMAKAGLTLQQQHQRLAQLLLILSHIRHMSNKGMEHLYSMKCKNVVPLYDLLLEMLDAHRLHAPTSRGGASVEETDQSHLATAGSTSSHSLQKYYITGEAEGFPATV
Chain of Androgen receptor (Homo sapiens) (P10275 whole entry, looked up): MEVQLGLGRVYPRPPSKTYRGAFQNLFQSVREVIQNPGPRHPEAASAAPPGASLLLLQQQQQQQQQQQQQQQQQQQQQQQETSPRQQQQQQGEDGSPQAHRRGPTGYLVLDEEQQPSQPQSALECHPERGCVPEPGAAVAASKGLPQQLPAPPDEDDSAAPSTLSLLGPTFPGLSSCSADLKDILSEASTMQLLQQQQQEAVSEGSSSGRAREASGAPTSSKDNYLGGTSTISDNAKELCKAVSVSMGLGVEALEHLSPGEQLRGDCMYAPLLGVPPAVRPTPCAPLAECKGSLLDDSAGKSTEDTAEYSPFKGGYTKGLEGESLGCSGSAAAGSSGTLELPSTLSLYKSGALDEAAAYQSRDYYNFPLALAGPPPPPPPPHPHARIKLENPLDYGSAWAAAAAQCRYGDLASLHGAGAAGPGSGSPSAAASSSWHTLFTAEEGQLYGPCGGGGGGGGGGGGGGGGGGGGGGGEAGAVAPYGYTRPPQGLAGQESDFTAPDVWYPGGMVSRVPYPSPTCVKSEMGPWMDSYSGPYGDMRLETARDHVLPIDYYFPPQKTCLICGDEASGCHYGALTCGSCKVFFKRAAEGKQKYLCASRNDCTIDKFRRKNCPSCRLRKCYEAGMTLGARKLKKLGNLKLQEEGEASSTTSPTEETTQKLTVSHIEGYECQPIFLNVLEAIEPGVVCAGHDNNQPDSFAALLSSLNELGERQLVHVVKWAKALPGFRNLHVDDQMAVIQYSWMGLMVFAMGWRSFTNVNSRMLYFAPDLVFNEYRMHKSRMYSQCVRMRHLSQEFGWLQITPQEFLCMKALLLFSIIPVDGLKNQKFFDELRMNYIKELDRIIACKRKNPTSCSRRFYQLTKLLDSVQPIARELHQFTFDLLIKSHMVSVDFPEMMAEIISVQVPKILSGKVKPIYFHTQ

CCC[Si](OC)(OC)OC
not listed: [9]
inactive: all other assays above

O=C(O)c1cccc(C(=O)O)c1C(=O)O
not listed: [5]
inactive: all other assays above

CC(C)C/C=C(\C=O)c1ccccc1
not listed: [4] | [8] | [9]
inactive: all other assays above

Cc1cc(SC2=C(O)C[C@@](CCc3ccc(N)cc3)(C(C)C)OC2=O)c(C(C)(C)C)cc1CO
not listed: [5] | [9]
inactive: all other assays above

COC(=O)/C=C/C(C)=C\C=C\C(C)=C\C=C\C=C(C)\C=C\C=C(C)\C=C\C(=O)O
active: [6] 24.3 µM
inactive: all other assays above

C[C@H](N)C(=O)N[C@@H](C)C(=O)NC1[C@H]2CN(c3nc4c(cc3F)c(=O)c(C(=O)O)cn4-c3ccc(F)cc3F)C[C@@H]12 (some centres undefined)
not listed: [5] | [7]
inactive: all other assays above

COc1cccc([C@H](O)C2CCN(CCc3ccc(F)cc3)CC2)c1OC
not listed: [4] | [9]
inactive: all other assays above

CCN(CC)CC(=O)OCC(=O)[C@@]1(O)CC[C@H]2[C@@H]3CCC4=CC(=O)CC[C@]4(C)[C@H]3[C@@H](O)C[C@@]21C
inactive: all assays above

FC(F)(Cl)C(F)(Cl)Cl
inactive: all assays above

NC(=O)c1ccccc1
not listed: [9]
inactive: all other assays above

Nc1ccc(-c2ccc(F)cc2)cc1
inactive: [1] | [2] | [3]

CCCN(C1CCN(C(=O)C2CCNCC2)CC1)[C@@H]1CCc2ccc(OC)cc2C1
not listed: [5] | [7] | [8]
inactive: all other assays above

O=C(O)c1cc(C(=O)O)c(C(=O)O)cc1C(=O)O
not listed: [5] | [7]
inactive: all other assays above

CC(C)=CCC/C(C)=C/C=N/O
not listed: [4] | [9]
inactive: all other assays above

CC(=O)Nc1cccc(N)c1
not listed: [4]
inactive: all other assays above

CC(C)NC(=O)c1ccccc1N
not listed: [4]
inactive: all other assays above

COc1ccnc2c1CCCCC2S(=O)c1nc2ccccc2[nH]1 (centres undefined)
not listed: [4]
inactive: all other assays above

N#CCCCC(C#N)CCC#N (centres undefined)
not listed: [4]
inactive: all other assays above

O=C1CCCN1CCO
not listed: [4]
inactive: all other assays above

CC(CCl)OC(C)CCl (centres undefined)
not listed: [4]
inactive: all other assays above

COc1ccc(/C=C/c2cc(OC)cc(=O)o2)cc1
active: [6] 6.26 µM
not listed: [4] | [8]
inactive: all other assays above

CCc1ccc2c(c1)C(=O)c1ccccc1C2=O
active: [6] 0.77 µM
not listed: [4]
inactive: all other assays above

Cc1ccccc1CCO
not listed: [4]
inactive: all other assays above

CC(C)=CCCC(C)C=O (centres undefined)
not listed: [4]
inactive: all other assays above

CC(C)Oc1ccccc1O
not listed: [4]
inactive: all other assays above

CCCC(=O)OCc1ccccc1
not listed: [4]
inactive: all other assays above

CCCCCCCCCCCCSC#N
not listed: [4]
inactive: all other assays above
